# GPR151 ag – activators of human GPR151 | activation, % at 11.2 µM | Q8TDV0 | hit rate 1% among 650,000 | PathHunter beta-arrestin GPR151 cells, luminescence; in the data active means activation above about 4.9%;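 further: 0% = median of compound wells and 100% = cells with positive control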
# TEAD-YAP block – TEAD-YAP interaction inhibition | HEK-TIYL cells, TEAD-Gal4/YAP UAS-luciferase luminescence | inhibition, % at 9.12 µM | hit rate 1.4% among 640,000 | AID 1259422; in the data active means inhibition above about 32%;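 further: 0% = median of test compound wells and 100% = reference inhibitor wells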
# FBW7 act – activators of human E3 ligase FBW7 | Q969H0 | AlphaScreen FBW7–phospho-cyclin E peptide binding, activator screen | normalized activity (activation), % at 26.1 µM | hit rate 0.13% among 650,000 | AID 1259310; in the data active means normalized activity above about 1.9%;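 further: purified mutant Fbw7 with reduced substrate affinity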
# Target sequence (Q969H0 whole entry, looked up): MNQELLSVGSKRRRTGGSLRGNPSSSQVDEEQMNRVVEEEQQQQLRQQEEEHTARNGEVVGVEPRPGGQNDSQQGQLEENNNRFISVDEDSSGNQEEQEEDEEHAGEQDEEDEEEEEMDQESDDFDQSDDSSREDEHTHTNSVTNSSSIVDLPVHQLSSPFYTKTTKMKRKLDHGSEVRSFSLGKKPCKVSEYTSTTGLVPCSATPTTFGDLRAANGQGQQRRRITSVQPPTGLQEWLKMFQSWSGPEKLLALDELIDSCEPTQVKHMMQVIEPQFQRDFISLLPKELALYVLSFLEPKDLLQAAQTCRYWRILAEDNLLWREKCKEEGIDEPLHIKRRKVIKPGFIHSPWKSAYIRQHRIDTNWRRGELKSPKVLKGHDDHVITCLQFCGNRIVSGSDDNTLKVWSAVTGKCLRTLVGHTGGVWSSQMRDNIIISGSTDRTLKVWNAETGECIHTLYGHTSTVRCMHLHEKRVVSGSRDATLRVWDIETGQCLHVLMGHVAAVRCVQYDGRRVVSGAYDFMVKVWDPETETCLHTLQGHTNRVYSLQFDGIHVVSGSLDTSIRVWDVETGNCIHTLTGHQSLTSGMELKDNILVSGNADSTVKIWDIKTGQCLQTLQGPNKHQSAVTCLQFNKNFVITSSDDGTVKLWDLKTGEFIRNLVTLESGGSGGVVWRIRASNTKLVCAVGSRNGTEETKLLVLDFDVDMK
# MITF inh – inhibitors of human MITF | O75030 | hit rate 0.91% among 650,000 | inhibition, % at 2.6 µM | AlphaScreen MITF homodimerization, bead proximity signal; in the data active means inhibition above about 50%;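 further: 0% = vehicle wells with protein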
# GPR151 conf act – confirmation of human GPR151 activators. activation, % at 11.2 µM. GPR151 PathHunter beta-arrestin cells, luminescence, 90 min; % of EA-reagent control over plate median. shares compounds with GPR151 ag. 6,700 tested, under 10 active;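 active means mean percent activation across replicates above the confirmation screen cutoff of 4.91%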
# GPR119 ag – counter-screen for GPR151 activators: effect on human GPR119 | shares compounds with GPR151 ag | GPR119 PathHunter beta-arrestin cells, luminescence, 90 min; 0 = compound-well median, 100 = enzyme-acceptor control | activation, % at 11.2 µM | hit rate 0.3% among 6,700;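 active means mean percent activation in the counterscreen above 29.09%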;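 further: counterscreen on off-target GPR119 to flag nonselective hits from the GPR151 activator screen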
# Numbers without * were called inactive; . = not tested or not shown; ! = not confirmed by another sample. An excerpt weighted towards active compounds, which were near 3.5% of everything screened.
SMILES,GPR151 ag,TEAD-YAP block,FBW7 act,MITF inh,GPR151 conf act,GPR119 ag
CCOc1cc(C)c(S(=O)(=O)N2CCCC2)cc1C,6.7*,-4.7,0.2,-32.4,-0.3,-3.1
COc1cc(Nc2nc(NCCCN3CCCC3=O)c3ncn(C(C)C)c3n2)cc(OC)c1OC,13.0*,6.7,-0.1,-2.9,1.3,0.5
Nn1c(O)c(C2=c3cc(F)ccc3=NC2=O)sc1=S,6.0*,7.5,-0.4,2.8,-0.4,-11.0
CN(C)c1ccc(/C=C(\NC(=O)c2ccc(Br)cc2Br)C(=O)Nc2ccccc2F)cc1,-0.9,7.2,0.0,9.3,.,.
CCOC(=O)CC(=O)CSc1nc2c(sc(=S)n2-c2cccc(OC)c2)c(=O)n1-c1ccc(OCC)cc1,0.1,-4.7,-0.2,-4.9,.,.
COc1cc(-c2nc(-c3ccccc3)c(-c3cccs3)[nH]2)cc(OC)c1OC,5.0*,-2.7,-0.1,-4.8,-0.8,-4.8
COc1ccc(S(=O)(=O)Nc2cccc(N(C)S(C)(=O)=O)c2)cc1C,-1.4,12.0,0.2,8.8,.,.
O=C1c2ccc(Br)cc2C(=O)N1CN(C(=O)C(F)(F)F)c1ccccc1,0.2,1.1,-0.3,1.1,.,.
O=C(NCCC1=CCCCC1)c1ccc(N2CC3CC(C2)c2cccc(=O)n2C3)c(NC(=O)c2c(F)cccc2F)c1 (stereo not drawn),8.0*,-3.5,0.0,4.3,0.1,3.0
CCOc1cccc(C(Nc2cccc(C)n2)c2ccc3ccc(C)nc3c2O)c1 (stereo not drawn),-1.5,-1.8,-0.1,9.2,.,.
COc1ccc(NC(=S)NNS(=O)(=O)c2cccc([N+](=O)[O-])c2)cc1,4.9*,-11.1,-0.2,-23.7,0.1,-13.2
Cc1cc(N2CCN(c3ncccn3)CC2)nc2ccc(NC(=O)Cc3cccs3)cc12,5.1*,13.5,0.2,-7.2,0.7,-7.9
Cc1cc(Br)ccc1OCC(=O)Nc1ccccc1F,-0.4,-44.0,0.2,-7.6,.,.
Cc1cccc(NC(=O)C(=O)N/N=C/c2ccc(C(C)C)cc2)c1,-0.7,-4.0,0.3,15.1,.,.
O=Cc1ccccc1OCc1ccc2c(c1)OCO2,-4.0,-50.5,0.4,7.5,.,.
COc1ccccc1NS(=O)(=O)c1ccc(SC)cc1,6.3*,2.1,0.2,4.0,-0.6,0.1
CCC(Sc1nnc2c3cc(Br)ccc3n(C)c2n1)C(=O)Nc1ccc(S(N)(=O)=O)cc1 (stereo not drawn),8.5*,-9.8,0.4,3.0,0.0,9.5
COc1ccc([N+](=O)[O-])cc1NC(=O)c1n[nH]c(=O)c2ccccc12,-1.8,9.5,-0.2,-5.8,.,.
COc1ccccc1N1CCN(c2ncnc3c2cnn3-c2cccc(C)c2)CC1,2.6,15.6,0.2,-6.0,.,.
CC(C)(C)c1nnc(Nc2cc(Cl)ccc2Cl)[nH]c1=O,5.7*,-6.2,0.0,0.7,0.6,5.5
CC(C)Oc1ccc(Br)cc1C(=O)N/N=C/c1ccc(O)cc1,0.2,2.9,-0.1,-3.1,.,.
Cc1nccn1CCNC(=O)c1cccc2ccccc12,6.0*,0.8,-0.2,-0.7,-0.8,-9.8
COc1ccc(C2CC(=O)NC(SCC(=O)Nc3ccccc3C)=C2C#N)cc1OC (stereo not drawn),1.3,5.2,-0.1,12.5,.,.
CCOc1cccc(C2NC(=O)NC(C)=C2C(=O)OC2CCCCCC2)c1 (stereo not drawn),5.7*,-11.4,-0.1,5.9,-0.3,2.9
COc1cccc(NC(=O)CSc2ncnc3c2nnn3-c2ccc(C)cc2)c1,0.5,0.2,0.2,10.8,.,.
SMILES,GPR151 ag,TEAD-YAP block,FBW7 act,MITF inh,GPR151 conf act,GPR119 ag
Cc1cccc(C)c1NC(=O)C(=O)NCCc1ccc(F)cc1,6.4*,-5.9,0.0,-6.7,0.0,-5.3
COc1ccc(NC(=S)Nc2cccc([N+](=O)[O-])c2)cc1,-0.5,-0.7,0.1,16.4,.,.
CSc1ncccc1C(=O)OCC(=O)c1cc(C)n(-c2ccc3c(c2)OCO3)c1C,-0.3,3.7,0.1,2.5,.,.
c1ccc(-n2cnc3c(NCCN4CCOCC4)nc(NCCN4CCOCC4)nc32)cc1,-1.1,6.0,0.1,7.1,.,.
COc1ccc(/C=C2/N=C(c3ccccc3)NC2=O)cc1,5.2*,-14.6,0.1,-3.4,-1.3,-9.1
CC(C)N(CCNC(=O)c1cccc(Nc2ccnn2C)n1)C(C)C,6.1*,-4.2,-0.1,9.9,-1.3,-17.2
Cc1onc(-c2ccccc2)c1CNS(=O)(=O)c1ccc(-n2cccn2)cc1,0.3,3.6,-0.4,39.3,.,.
